# Data reported in the supplement of paper PMC10849652.
# About 7,900 targets were measured; listed, in parts, are those with a hit and a random draw of the rest. About 0.6% of all pairs of compound and target were hits.
# Compound: Cn1cc(-c2ccc3c(c2)CCN3C(=O)Cc2cccc(C(F)(F)F)c2)c2c(N)ncnc21
# Assay: log2 fold change, soluble protein after heating vs DMSO (PISA); higher = thermal stabilisation; K562 cells, 10 uM, 30 min; active = over 0.2 and 3.5 SD of the protein, either way, in both replicates (recomputed)
# Method in brief: (§1)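 Values are thermal stability changes relative to control samples and are taken from duplicates. They are stated as log2 fold changes. Before quantification by TMTpro 16plex LC-MS/MS with equalised channel sums, K562 cells at 2×10^6 cells/mL were treated with 10 μM compound for 30 min, heated in aliquots for 3 min across 48°C-58°C, pooled, extracted in PBS with 0.5% NP-40 at 4°C, and centrifuged at 21,000xg for 90 min to give the soluble supernatant.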
# Sequence of UniProt Q5BKX5 (Q5BKX5 whole entry, looked up): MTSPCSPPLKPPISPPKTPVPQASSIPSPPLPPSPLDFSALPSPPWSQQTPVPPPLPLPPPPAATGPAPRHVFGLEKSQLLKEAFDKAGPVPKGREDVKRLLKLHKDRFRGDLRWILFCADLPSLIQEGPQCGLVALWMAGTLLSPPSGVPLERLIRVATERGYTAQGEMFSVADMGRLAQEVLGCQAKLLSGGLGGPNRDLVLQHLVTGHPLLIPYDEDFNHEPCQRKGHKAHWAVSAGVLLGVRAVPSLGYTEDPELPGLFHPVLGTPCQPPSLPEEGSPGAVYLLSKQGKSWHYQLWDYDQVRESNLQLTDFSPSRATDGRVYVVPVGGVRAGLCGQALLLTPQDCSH
# Sequence of UniProt Q14677 (Q14677 whole entry, looked up): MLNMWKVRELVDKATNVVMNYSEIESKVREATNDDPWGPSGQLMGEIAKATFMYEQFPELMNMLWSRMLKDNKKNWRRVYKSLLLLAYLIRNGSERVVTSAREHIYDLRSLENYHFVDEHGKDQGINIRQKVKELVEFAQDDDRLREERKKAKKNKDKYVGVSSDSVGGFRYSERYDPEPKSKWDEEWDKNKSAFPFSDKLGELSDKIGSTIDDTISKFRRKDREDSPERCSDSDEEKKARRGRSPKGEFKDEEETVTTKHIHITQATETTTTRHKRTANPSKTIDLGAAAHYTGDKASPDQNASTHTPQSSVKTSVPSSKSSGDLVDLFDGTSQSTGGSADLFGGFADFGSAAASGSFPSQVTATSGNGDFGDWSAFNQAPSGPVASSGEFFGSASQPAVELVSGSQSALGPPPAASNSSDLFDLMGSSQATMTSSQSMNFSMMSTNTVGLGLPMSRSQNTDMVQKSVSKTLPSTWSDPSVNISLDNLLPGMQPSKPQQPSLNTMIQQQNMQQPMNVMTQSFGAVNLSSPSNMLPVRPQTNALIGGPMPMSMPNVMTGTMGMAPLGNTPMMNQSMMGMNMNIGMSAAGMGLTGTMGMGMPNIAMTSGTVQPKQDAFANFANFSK
# Sequence of UniProt P46527 (P46527 whole entry, looked up): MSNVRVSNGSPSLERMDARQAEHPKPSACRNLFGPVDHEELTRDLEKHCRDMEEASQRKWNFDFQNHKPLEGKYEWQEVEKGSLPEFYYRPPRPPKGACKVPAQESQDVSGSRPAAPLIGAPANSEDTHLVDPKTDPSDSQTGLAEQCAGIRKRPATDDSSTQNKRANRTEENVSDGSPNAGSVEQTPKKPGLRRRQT
# Sequence of UniProt Q69YH5 (Q69YH5 whole entry, looked up): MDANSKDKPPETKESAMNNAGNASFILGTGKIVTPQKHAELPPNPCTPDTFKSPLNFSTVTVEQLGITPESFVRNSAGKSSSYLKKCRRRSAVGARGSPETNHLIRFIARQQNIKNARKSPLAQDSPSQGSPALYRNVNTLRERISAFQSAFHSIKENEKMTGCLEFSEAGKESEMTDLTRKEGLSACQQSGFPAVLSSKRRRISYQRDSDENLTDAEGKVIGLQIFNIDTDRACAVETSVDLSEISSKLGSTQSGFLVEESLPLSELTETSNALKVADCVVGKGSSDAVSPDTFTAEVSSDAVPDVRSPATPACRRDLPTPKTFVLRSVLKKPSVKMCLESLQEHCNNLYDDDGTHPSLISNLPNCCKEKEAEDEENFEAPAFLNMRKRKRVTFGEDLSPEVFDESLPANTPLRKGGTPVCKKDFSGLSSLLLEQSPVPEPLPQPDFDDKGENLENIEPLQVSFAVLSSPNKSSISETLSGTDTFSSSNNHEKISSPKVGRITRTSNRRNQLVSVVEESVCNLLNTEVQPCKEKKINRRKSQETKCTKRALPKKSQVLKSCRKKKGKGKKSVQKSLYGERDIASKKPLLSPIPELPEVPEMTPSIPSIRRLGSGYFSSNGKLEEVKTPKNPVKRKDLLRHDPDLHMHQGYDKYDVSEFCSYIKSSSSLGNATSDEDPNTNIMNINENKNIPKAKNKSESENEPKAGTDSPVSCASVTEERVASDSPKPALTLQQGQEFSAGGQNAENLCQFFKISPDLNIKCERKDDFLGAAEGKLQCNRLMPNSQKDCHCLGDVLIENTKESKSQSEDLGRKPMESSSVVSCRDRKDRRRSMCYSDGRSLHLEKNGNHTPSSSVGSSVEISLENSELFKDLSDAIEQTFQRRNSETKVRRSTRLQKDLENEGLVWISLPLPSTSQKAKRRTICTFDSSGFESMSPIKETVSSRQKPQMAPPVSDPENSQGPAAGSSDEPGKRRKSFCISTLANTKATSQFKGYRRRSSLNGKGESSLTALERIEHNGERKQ
# Sequence of UniProt Q8WUD6 (Q8WUD6 whole entry, looked up): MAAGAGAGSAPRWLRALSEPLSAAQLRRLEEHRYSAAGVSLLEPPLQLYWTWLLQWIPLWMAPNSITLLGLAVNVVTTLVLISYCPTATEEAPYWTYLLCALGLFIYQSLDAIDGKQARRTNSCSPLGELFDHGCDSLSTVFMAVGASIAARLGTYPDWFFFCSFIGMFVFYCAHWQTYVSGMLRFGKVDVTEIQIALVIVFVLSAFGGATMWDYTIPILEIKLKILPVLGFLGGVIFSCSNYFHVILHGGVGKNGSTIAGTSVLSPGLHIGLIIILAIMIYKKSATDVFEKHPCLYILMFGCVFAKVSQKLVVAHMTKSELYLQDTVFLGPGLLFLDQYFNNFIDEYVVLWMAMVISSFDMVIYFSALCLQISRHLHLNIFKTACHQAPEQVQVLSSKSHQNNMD
# Sequence of UniProt Q9NRR8 (Q9NRR8 whole entry, looked up): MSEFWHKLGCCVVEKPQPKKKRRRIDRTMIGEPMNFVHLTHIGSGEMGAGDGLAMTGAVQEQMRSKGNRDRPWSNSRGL
# Sequence of UniProt Q00536 (Q00536 whole entry, looked up): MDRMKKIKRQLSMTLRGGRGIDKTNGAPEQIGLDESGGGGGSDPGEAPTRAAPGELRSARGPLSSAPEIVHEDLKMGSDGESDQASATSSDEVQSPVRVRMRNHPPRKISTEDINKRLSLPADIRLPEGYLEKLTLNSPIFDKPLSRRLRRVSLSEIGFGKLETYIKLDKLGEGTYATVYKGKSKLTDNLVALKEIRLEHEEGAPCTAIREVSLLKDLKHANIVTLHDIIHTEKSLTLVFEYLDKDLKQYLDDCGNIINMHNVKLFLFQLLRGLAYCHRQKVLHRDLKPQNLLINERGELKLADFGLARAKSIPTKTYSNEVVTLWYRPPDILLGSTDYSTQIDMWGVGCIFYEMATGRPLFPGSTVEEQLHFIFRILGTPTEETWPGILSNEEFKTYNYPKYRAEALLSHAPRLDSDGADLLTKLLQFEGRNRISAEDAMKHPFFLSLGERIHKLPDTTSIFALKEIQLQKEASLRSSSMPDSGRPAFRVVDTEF
# Sequence of UniProt Q6P5X5 (Q6P5X5 whole entry, looked up): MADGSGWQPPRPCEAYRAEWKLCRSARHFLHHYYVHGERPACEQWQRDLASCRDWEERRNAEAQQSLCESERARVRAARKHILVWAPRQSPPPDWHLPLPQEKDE
# Sequence of UniProt Q13111 (Q13111 whole entry, looked up): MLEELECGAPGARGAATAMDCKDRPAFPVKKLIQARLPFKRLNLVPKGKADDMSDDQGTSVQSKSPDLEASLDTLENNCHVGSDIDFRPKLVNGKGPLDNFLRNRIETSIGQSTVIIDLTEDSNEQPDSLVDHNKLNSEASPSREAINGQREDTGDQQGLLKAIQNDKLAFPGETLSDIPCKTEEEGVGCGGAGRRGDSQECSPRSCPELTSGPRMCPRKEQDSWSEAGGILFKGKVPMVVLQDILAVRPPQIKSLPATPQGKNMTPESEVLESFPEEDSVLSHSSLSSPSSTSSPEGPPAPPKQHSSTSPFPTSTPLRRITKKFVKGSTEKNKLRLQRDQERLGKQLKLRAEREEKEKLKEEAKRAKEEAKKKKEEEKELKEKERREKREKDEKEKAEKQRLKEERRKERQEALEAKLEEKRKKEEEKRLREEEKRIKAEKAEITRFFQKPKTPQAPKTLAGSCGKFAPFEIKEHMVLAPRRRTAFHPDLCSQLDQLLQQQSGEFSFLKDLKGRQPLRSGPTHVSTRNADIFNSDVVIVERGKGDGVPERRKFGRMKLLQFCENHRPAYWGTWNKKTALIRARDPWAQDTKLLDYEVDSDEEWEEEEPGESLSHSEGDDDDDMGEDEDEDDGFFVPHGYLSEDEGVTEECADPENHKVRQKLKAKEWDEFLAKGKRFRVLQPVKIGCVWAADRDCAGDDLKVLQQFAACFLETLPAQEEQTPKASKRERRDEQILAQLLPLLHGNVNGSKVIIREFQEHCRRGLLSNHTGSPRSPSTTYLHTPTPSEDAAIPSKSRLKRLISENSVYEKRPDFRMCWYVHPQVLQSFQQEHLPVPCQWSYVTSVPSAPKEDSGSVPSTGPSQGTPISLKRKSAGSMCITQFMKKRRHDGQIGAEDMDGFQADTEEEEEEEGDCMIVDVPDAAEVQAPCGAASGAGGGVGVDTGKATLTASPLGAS
# Sequence of UniProt Q9NPF2 (Q9NPF2 whole entry, looked up): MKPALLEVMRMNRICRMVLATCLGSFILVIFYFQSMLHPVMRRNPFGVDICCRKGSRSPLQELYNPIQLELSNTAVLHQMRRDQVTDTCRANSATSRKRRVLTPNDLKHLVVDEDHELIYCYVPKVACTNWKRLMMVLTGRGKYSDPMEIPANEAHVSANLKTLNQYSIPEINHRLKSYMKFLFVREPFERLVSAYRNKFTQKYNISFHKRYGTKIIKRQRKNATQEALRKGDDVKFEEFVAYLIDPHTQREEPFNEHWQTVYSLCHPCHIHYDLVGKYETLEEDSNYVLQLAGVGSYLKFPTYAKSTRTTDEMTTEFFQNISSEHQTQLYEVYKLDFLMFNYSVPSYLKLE
# Sequence of UniProt P11802 (P11802 whole entry, looked up): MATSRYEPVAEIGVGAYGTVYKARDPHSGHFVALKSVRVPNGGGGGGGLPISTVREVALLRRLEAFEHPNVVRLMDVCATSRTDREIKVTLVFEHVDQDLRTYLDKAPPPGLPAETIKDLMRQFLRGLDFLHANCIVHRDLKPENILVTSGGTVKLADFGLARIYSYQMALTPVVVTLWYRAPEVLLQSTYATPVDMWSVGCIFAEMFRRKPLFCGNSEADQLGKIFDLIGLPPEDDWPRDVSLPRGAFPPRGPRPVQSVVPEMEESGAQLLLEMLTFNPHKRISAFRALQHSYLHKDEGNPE
row,Target,log2 fold change
1,CCDC57 (UniProt Q2TAC2),0.068 (inactive)
2,C15orf41 (UniProt Q9Y2V0),-0.097 (inactive)
3,COG2 (UniProt Q14746),-0.074 (inactive)
4,CDK19 (UniProt Q9BWU1),-0.01 (inactive)
5,CHAF1A (UniProt Q13111),0.006 (inactive)
6,C19orf54 (UniProt Q5BKX5),0.03 (inactive)
7,CMTM3 (UniProt Q96MX0),0.05 (inactive)
8,COX7B (UniProt P24311),-0.011 (inactive)
9,CCNC (UniProt P24863),-0.091 (inactive)
10,CDK17 isoform 2 (UniProt Q00537),-0.07 (inactive)
11,CHST11 (UniProt Q9NPF2),0.039 (inactive)
12,CDK16 isoform 2 (UniProt Q00536),-0.014 (inactive)
13,CDK4 (UniProt P11802),-0.084 (inactive)
14,CRLS1 (UniProt Q9UJA2),-0.002 (inactive)
15,CDC42SE1 (UniProt Q9NRR8),0.107 (inactive)
16,CHST10 (UniProt O43529),0.071 (inactive)
17,CDCA2 (UniProt Q69YH5),0.159 (inactive)
18,CENPE (UniProt Q02224),0.14 (inactive)
19,CEP128 (UniProt Q6ZU80),-0.026 (inactive)
20,CNN3 (UniProt Q15417),0.023 (inactive)
21,CD84 (UniProt Q9UIB8),-0.117 (inactive)
22,CLINT1 isoform 3 (UniProt Q14677),-0.071 (inactive)
23,CDKN1B (UniProt P46527),0.108 (inactive)
24,C22orf39 (UniProt Q6P5X5),-0.036 (inactive)
25,CLN5 (UniProt O75503),-0.119 (inactive)
26,CHPT1 (UniProt Q8WUD6),0.011 (inactive)

# Compound: Cn1cc(-c2ccc3nnc(C(F)(F)c4ccc5ncccc5c4)n3n2)cn1
# Assay: as above
# Method in brief: as §1
row,Target,log2 fold change
1,CASP8 isoform 9 (UniProt Q14790),-0.066 (inactive)
2,COX7C (UniProt P15954),0.366 (inactive)
3,CCDC57 (UniProt Q2TAC2),-0.021 (inactive)
4,CRTC2 (UniProt Q53ET0),-0.081 (inactive)
5,COMMD1 (UniProt Q8N668),-0.087 (inactive)
6,C15orf41 (UniProt Q9Y2V0),-0.088 (inactive)
7,C6orf120 (UniProt Q7Z4R8),-0.032 (inactive)
8,COG2 (UniProt Q14746),0.245 (inactive)
9,CAB39L (UniProt Q9H9S4),-0.032 (inactive)
10,CDK19 (UniProt Q9BWU1),-0.054 (inactive)
11,CHAF1A (UniProt Q13111),0.002 (inactive)
12,COPS3 isoform 2 (UniProt Q9UNS2),0.418 (inactive)
13,C19orf54 (UniProt Q5BKX5),0.14 (inactive)
14,CCNC (UniProt P24863),-0.015 (inactive)
15,CHST11 (UniProt Q9NPF2),-0.249 (inactive)
16,CDK16 isoform 2 (UniProt Q00536),0.013 (inactive)
17,CDK4 (UniProt P11802),-0.117 (inactive)
18,CDC42SE1 (UniProt Q9NRR8),-0.002 (inactive)
19,CHST10 (UniProt O43529),-0.09 (inactive)
20,CDCA2 (UniProt Q69YH5),-0.215 (inactive)
21,CENPE (UniProt Q02224),-0.123 (inactive)
22,CLINT1 isoform 3 (UniProt Q14677),-0.083 (inactive)
23,CDKN1B (UniProt P46527),0.04 (inactive)
24,C1D (UniProt Q13901),0.018 (inactive)
25,C22orf39 (UniProt Q6P5X5),0.031 (inactive)
26,CRTC1 isoform 2 (UniProt Q6UUV9),-0.079 (inactive)
27,CHPT1 (UniProt Q8WUD6),-0.027 (inactive)

# Compound: Cn1cncc1[C@@](N)(c1ccc(Cl)cc1)c1ccc2c(c1)c(-c1cccc(Cl)c1)cc(=O)n2C [tipifarnib]
# Assay: as above
# Method in brief: as §1
row,Target,log2 fold change
1,CASP8 isoform 9 (UniProt Q14790),-0.094 (inactive)
2,COX7C (UniProt P15954),0.105 (inactive)
3,CCDC57 (UniProt Q2TAC2),-0.023 (inactive)
4,CRTC2 (UniProt Q53ET0),-0.092 (inactive)
5,COMMD1 (UniProt Q8N668),-0.016 (inactive)
6,C15orf41 (UniProt Q9Y2V0),-0.087 (inactive)
7,C6orf120 (UniProt Q7Z4R8),0.026 (inactive)
8,CAB39L (UniProt Q9H9S4),0.042 (inactive)
9,CDK19 (UniProt Q9BWU1),-0.045 (inactive)
10,CHAF1A (UniProt Q13111),0.015 (inactive)
11,COPS3 isoform 2 (UniProt Q9UNS2),0.029 (inactive)
12,C19orf54 (UniProt Q5BKX5),0.013 (inactive)
13,CAV2 (UniProt P51636),0.136 (inactive)
14,CMTM3 (UniProt Q96MX0),0.098 (inactive)
15,COX7B (UniProt P24311),-0.024 (inactive)
16,CDK17 isoform 2 (UniProt Q00537),0.037 (inactive)
17,CHST11 (UniProt Q9NPF2),-0.012 (inactive)

row,Target,log2 fold change
1,CDK16 isoform 2 (UniProt Q00536),-0.072 (inactive)
2,CDK4 (UniProt P11802),0.046 (inactive)
3,CRLS1 (UniProt Q9UJA2),-0.138 (inactive)
4,CDC42SE1 (UniProt Q9NRR8),-0.01 (inactive)
5,CHST10 (UniProt O43529),0.05 (inactive)
6,CDCA2 (UniProt Q69YH5),0.182 (inactive)
7,CENPE (UniProt Q02224),-0.033 (inactive)
8,CEP128 (UniProt Q6ZU80),-0.016 (inactive)
9,CNN3 (UniProt Q15417),-0.107 (inactive)
10,CLINT1 isoform 3 (UniProt Q14677),0.017 (inactive)
11,CDKN1B (UniProt P46527),0.009 (inactive)
12,C1D (UniProt Q13901),0.151 (inactive)
13,C22orf39 (UniProt Q6P5X5),-0.071 (inactive)
14,CRTC1 isoform 2 (UniProt Q6UUV9),-0.267 (inactive)
15,CLN5 (UniProt O75503),0.002 (inactive)
16,CHPT1 (UniProt Q8WUD6),-0.192 (inactive)
